From PubChem BioAssay (NCATS)
Records with an inconclusive call do not appear. Active and inactive are the calls of the source. Unless noted, calls come from the whole dose curve; as a rule, active = well fitted curve in the direction sought with a large enough effect; inconclusive = small, poorly fitted or top-dose-only effect, or another doubt; inactive = no such curve, though single readings can be large; an effect the other way counts as inactive or inconclusive.

Assays:
[1] = target: Alpha-galactosidase A (Homo sapiens) (UniProt P06280); test: Counterscreen for Glucocerebrosidase Inhibitors: qHTS Assay for Human alpha-Galactosidase at pH 4.5 (AID 992)
Sequence of Alpha-galactosidase A (Homo sapiens) (P06280 whole entry, looked up): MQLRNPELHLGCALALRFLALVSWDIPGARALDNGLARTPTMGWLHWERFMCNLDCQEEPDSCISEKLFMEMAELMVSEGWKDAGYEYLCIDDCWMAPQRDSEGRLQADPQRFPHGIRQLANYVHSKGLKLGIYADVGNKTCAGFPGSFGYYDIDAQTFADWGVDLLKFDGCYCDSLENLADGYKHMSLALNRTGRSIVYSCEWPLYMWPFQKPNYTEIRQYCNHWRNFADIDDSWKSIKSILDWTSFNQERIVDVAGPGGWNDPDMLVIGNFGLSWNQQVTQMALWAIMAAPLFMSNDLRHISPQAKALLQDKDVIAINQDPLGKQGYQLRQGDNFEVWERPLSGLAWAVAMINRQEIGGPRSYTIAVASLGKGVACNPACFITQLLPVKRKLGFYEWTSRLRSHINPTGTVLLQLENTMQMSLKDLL
How it was run: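 Enzyme at 2 nM final was combined with compound (0.7 nM to 77 uM) and 80 uM 4-methylumbelliferyl alpha-D-galactopyranoside in 50 mM citric acid, 0.005% Tween-20, pH 4.5. After 20 min at room temperature, fluorescence was read (Ex 365/Em 440 nm); AC50 came from Hill fits.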

[2] = target: alpha-glucosidase (Oryza sativa, rice) (UniProt Q653V4); test: Counterscreen for Glucocerebrosidase Inhibitors: qHTS Assay for Rice alpha-Glucosidase at pH 5.0 (AID 997)
How it was run: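 Rice alpha-glucosidase (4 nM final) with 400 uM 4-methylumbelliferyl-alpha-D-glucopyranoside in citrate buffer pH 5.0, 20 min at room temperature, stopped at pH 10; fluorescence 365/440 nm, compounds 0.7 nM–77 uM, AC50 from Hill fits.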

[3] = Cell Viability - LYMP2-016 (AID 984);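 note: cells exposed to compound for 24 hours at 37 °C; nearly all actives have a fitted effect of over 55% in size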; note: potency is the fitted concentration of half-maximal effect
How it was run: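 qHTS, 1536-well: 2500 LYMP2-016 cells/well, 5 hr 37 C, compound added, 24 hr 37 C, CellTiter-Glo 30 min RT, luminescence. Tetraoctylammonium bromide positive control. AC50 via Hill fit.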

[4] = Cell Viability - LYMP2-018 (AID 985);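 note: compound exposure lasted 24 hr at 37 °C; nearly all actives have a fitted effect of over 50% in size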; note: potency is the fitted concentration of half-maximal effect
How it was run: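 Luminescent ATP signal (CellTiter-Glo, read after 30 min at room temperature) reports viable cells after 24 hr compound treatment at 37 C. Concentration-response data were fitted to the standard Hill equation for AC50.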

[5] = Cell Viability - LYMP2-020 (AID 986); note: nearly all actives have a fitted effect of over 55% in size; note: potency is the fitted concentration of half-maximal effect
How it was run: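 Luminescent ATP signal (CellTiter-Glo, 30 min at room temperature) is the read-out after 24 h compound treatment of lymphoblastoid cells at 37 C. AC50 values come from Hill-equation fits across concentrations.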

[6] = Cell Viability - LYMP2-022 (AID 987); note: nearly all actives have a fitted effect of over 55% in size; note: potency is the fitted concentration of half-maximal effect
How it was run: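 qHTS: human lymphoblastoid cells 2500/well; 5 hr 37 C; cpd added; 24 hr 37 C; CellTiter-Glo, 30 min RT; luminescence. AC50 via Hill fit; tetraoctylammonium bromide positive ctrl.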

[7] = Cell Viability - LYMP2-024 (AID 988); note: nearly all actives have a fitted effect of over 60% in size; note: potency is the fitted concentration of half-maximal effect
How it was run: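 Steps: seed 2500 cells/well, 5 hr 37 C; add compound, 24 hr 37 C; add CellTiter-Glo, 30 min room temperature; read luminescence. AC50 derived by Hill modelling of concentration-dependent ATP loss.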

[8] = Cell Viability - LYMP2-026 (AID 989); note: nearly all actives have a fitted effect of over 50% in size; note: potency is the fitted concentration of half-maximal effect
How it was run: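 Luminescent ATP signal (CellTiter-Glo, 30 min room temperature) measures viable lymphoblastoid cells after 24 hr compound treatment at 37 C. Decreased ATP reflects acute toxicity; AC50 values come from Hill-equation modeling.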

[9] = Cell Viability - LYMP1-002 - Assay at 24 hr (AID 993); note: potency is the fitted concentration of half-maximal effect
How it was run: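 Cells plated 2500/well, 5 hr 37 C; compounds added, 24 hr 37 C; CellTiter-Glo added, 30 min RT; luminescence read. Tetraoctylammonium bromide positive control. Hill-equation AC50.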

[10] = Validation of Assay for Modulators of Lamin A Splicing (AID 1459; active = well fitted curve in the direction sought with a large enough effect in the signal ratio; the % refers to the signal ratio;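 note: cells exposed to compound for two days before reading; ratio rise marks activators and ratio drop marks inhibitors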)
How it was run: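 Readout: ratio of GFP (500-530 nm) to RFP (575-640 nm) total object intensity by 488 nm laser-scanning cytometry after 48 hrs. Cells were HeLa S3 clones carrying lamin A-EGFP minigene plus DsRed2 viability reporter; vehicle 0.5% DMSO final.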

Measured: Potency

CC(C)OC(=O)C(C)(C)Oc1ccc(C(=O)c2ccc(Cl)cc2)cc1
inactive: [1] | [2]

COc1cccc(-c2cc(=O)c3ccccc3o2)c1N
inactive: [1] | [2]

NCCS
inactive: [1] | [2]

C[N+](C)(C)CCCCCC[N+](C)(C)C
inactive: [1] | [2]

CC(C)(C)c1ccc(C(O)CCCN2CCC(C(O)(c3ccccc3)c3ccccc3)CC2)cc1 (centres undefined)
inactive: [1] | [2]

CC(=O)N[C@@H](CS)C(=O)O
inactive: [1] | [2]

CC(=O)c1ccc(S(=O)(=O)NC(=O)NC2CCCCC2)cc1
not listed: [10]
inactive: all other assays above

O=c1[nH]cnc2c1ncn2[C@H]1CC[C@@H](CO)O1
not listed: [1] | [2] | [10]
inactive: all other assays above

O=c1c(O)c(-c2ccc(O)cc2)oc2cc(O)cc(O)c12
not listed: [1] | [2] | [10]
inactive: all other assays above

O=C(O)Cc1cccc2ccccc12
not listed: [1] | [2] | [10]
inactive: all other assays above

COc1ccccc1N1CCN(CCCNc2cc(=O)n(C)c(=O)n2C)CC1
inactive: [1] | [2]

CCN(CC)C(=O)c1ccc(O)c(OC)c1
inactive: [1] | [2]

CC1=C(/C=C/C(C)=C/C=C/C(C)=C/C(=O)Nc2ccc(O)cc2)C(C)(C)CCC1
inactive: [1] | [2]
active: [3] 63.1 µM | [4] 50.1 µM | [5] 50.1 µM | [6] 39.8 µM | [7] 39.8 µM | [8] 39.8 µM | [9] 50.1 µM

CCn1cc(C(=O)O)c(=O)c2ccc(C)nc21
not listed: [1] | [2] | [10]
inactive: all other assays above

CCCNC(=O)NS(=O)(=O)c1ccc(Cl)cc1
not listed: [10]
inactive: all other assays above

CCN(CC)CCNC(=O)c1ccc(N)cc1
inactive: [1] | [2]

CC1(C)CCC2=C(O1)c1ccccc1C(=O)C2=O
inactive: [1] | [2]

O=c1cc(-c2ccc(O)cc2)oc2cc(O)cc(O)c12
inactive: [1] | [2]

O=c1c(-c2ccc(O)cc2)coc2cc(O)ccc12
inactive: all assays above

CCN(CC)CCOC(=O)c1ccc(N)cc1
inactive: [1] | [2]

NC(N)=Nc1nc(CSCC/C(N)=N/S(N)(=O)=O)cs1
inactive: [1] | [2]

O=C1NCC2(CCN(CCc3ccccc3)CC2)O1
inactive: [1] | [2] | [10]

CC(=O)CCCCn1c(=O)c2c(ncn2C)n(C)c1=O
inactive: [1] | [2]

C[N+](C)(C)CC(=O)O
inactive: [1] | [2]

Clc1ccc(Cn2c(CN3CCCC3)nc3ccccc32)cc1
inactive: [1] | [2] | [10]

O=C(O)c1cc(O)c2c(c1)C(=O)c1cccc(O)c1C2=O
not listed: [1] | [2] | [10]
inactive: all other assays above

COc1ccc(Cc2nccc3cc(OC)c(OC)cc23)cc1OC
inactive: [1] | [2]

CN(C)CCC(c1ccccc1)c1ccccn1 (centres undefined)
not listed: [1] | [2] | [10]
inactive: all other assays above

CC(=O)O[C@]1(C(C)=O)CC[C@H]2[C@@H]3C=C(Cl)C4=CC(=O)[C@@H]5C[C@@H]5[C@]4(C)[C@H]3CC[C@@]21C
not listed: [1] | [2] | [10]
inactive: all other assays above

O=C(O)CCc1nc(-c2ccccc2)c(-c2ccccc2)o1
inactive: [1] | [2]

CC(C)NCC(O)COc1cccc2[nH]ccc12 (centres undefined)
inactive: [1] | [2]

O=C1NC(=O)C(c2ccccc2)(c2ccccc2)N1
not listed: [10]
inactive: all other assays above

COCCCCC(=NOCCN)c1ccc(C(F)(F)F)cc1
inactive: [1] | [2]

CC/C(=C(\c1ccccc1)c1ccc(OCCN(C)C)cc1)c1ccccc1
active: [3] 39.8 µM | [4] 50.1 µM | [5] 50.1 µM | [6] 39.8 µM | [7] 50.1 µM | [8] 50.1 µM | [9] 50.1 µM
inactive: [1] | [2]

CCCCC1C(=O)N(c2ccccc2)N(c2ccccc2)C1=O
not listed: [10]
inactive: all other assays above

CCN1CCC[C@H]1CNC(=O)c1cc(S(N)(=O)=O)ccc1OC
inactive: [1] | [2]
